In paper PMC5540273 (PLoS ONE, 2017):

Key:
Conditions in all cases: concentration: 1 μM, replicates: in singlicate; n = 1
[1] = test system: T1, FAK
T1 construct: gene PTK2

[2] = test system: FER
[3] = test system: FES
[4] = test system: FGFR1
[5] = test system: FGFR2
[6] = test system: FGFR3
[7] = test system: FGFR4
[8] = test system: FGR
[9] = test system: FLT1
[10] = test system: FLT3-autoinhibited
[11] = test system: FLT3
[12] = test system: FLT4
[13] = test system: FRK
[14] = test system: FYN
[15] = test system: GAK
[16] = test system: T2, GCN2(Kin.Dom.2,S808G)
T2 construct: gene EIF2AK4

[17] = test system: GRK1
[18] = test system: T3, GRK2
T3 construct: gene ADRBK1

[19] = test system: T4, GRK3
T4 construct: gene ADRBK2

[20] = test system: GRK4
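Note: KINOMEscan kinase panel screen.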

Compound	%Inh [1] [%]	%Inh [2] [%]	%Inh [3] [%]	%Inh [4] [%]	%Inh [5] [%]	%Inh [6] [%]	%Inh [7] [%]	%Inh [8] [%]	%Inh [9] [%]	%Inh [10] [%]	%Inh [11] [%]	%Inh [12] [%]	%Inh [13] [%]	%Inh [14] [%]	%Inh [15] [%]	%Inh [16] [%]	%Inh [17] [%]	%Inh [18] [%]	%Inh [19] [%]	%Inh [20] [%]
O=C(O)COc1ncnc2cc(-c3ccc4[nH]ncc4c3)sc12	5	0	7	23	1	0	0	0	0	39	2	2	100	100	4	0	3	20	23	0
Cc1cc(N2Cc3ccccc3C2)nc(Nc2ccc(S(=O)(=O)N3CCOCC3)cc2)n1.Cl [GSK1669917]	0	25	9	0	11	15	1	0	9	0	0	3	11	0	0	0	0	0	0	0
Fc1cc(Cl)ccc1Nc1ccnc2cc(I)ccc12 [GW551191]	0	0	0	8	18	0	5	30	30	0	0	3	20	25	82	5	0	0	32	4
COC(=O)c1c(-c2ccccc2)c2cc(OC)ccc2c(=O)n1Cc1ccccc1	0	0	22	7	3	3	0	29	0	21	8	9	45	0	6	2	0	0	1	0
COc1ccc(Nc2nccc(-c3cccc(NC(=O)c4cc5cc(F)ccc5[nH]4)c3)n2)cc1 [GSK1229782]	1	43	27	21	0	13	2	60	17	0	39	0	40	31	49	4	0	0	45	0
O=S(=O)(c1ccc(-c2ccnc3[nH]ccc23)cc1)N1CCCC1 [GSK846226]	0	12	0	0	0	12	2	16	22	8	0	0	0	25	28	0	0	0	0	0
COc1ccccc1-c1ccc2c(NC(=O)C3CC3)n[nH]c2n1 [SB-711239]	0	4	22	0	12	8	10	26	6	0	5	0	0	5	14	10	13	0	0	28
CCCc1ccc(S(=O)(=O)NC2CCN(c3ccnc(Nc4ccc(F)cc4)n3)C2)cc1 (stereo not shown) [GSK1379715]	0	0	0	0	0	2	11	23	18	0	0	0	8	0	10	0	100	0	33	0
